# Results reported in the supplement of paper PMC8728848.
# About 410 targets per protein were measured; listed, in parts, are those with the strongest signals and a random draw of the rest.
# What was measured:
# Experiment in all cases: glycan array binding signal (z-score within array); higher = stronger binding
# Settings in all cases: glycan notation: IUPAC condensed, linker removed
# [1] = molecular target: Fuc(a1-2)Gal(b1-3)GalNAc(b1-4)[Neu5Ac(a2-3)]Gal(b1-4)Glc
# Method in brief: (§1)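 Glycan array binding is given as a within-array Z-score, which can be read as non-binding when negative. The arrays, 3228 of them, came from the Consortium for Functional Glycomics database and were retained only where the protein sequence was available. Z-scores were averaged across arrays of the same protein sequence at different concentrations or buffers and across linkers.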
# [2] = molecular target: Fuc(a1-2)[Gal(a1-4)]Gal(b1-4)GlcNAc
# Method in brief: as §1
# [3] = molecular target: Fuc(a1-2)[GalNAc(a1-3)]Gal(b1-3)GalNAc(b1-3)Gal(a1-4)Gal(b1-4)Glc
# Method in brief: as §1
# [4] = molecular target: Fuc(a1-2)[GalNAc(a1-3)]Gal(b1-4)GlcNAc(b1-3)Gal(b1-4)GlcNAc
# Method in brief: as §1
# [5] = molecular target: Fuc(a1-3)[Gal(b1-4)]GlcNAc
# Method in brief: as §1
# [6] = molecular target: Fuc(a1-3)[Gal(b1-4)]GlcNAc(b1-6)GalNAc
# Method in brief: as §1
# Fuc(a1-4)GlcNAc = molecular target: Fuc(a1-4)GlcNAc
# Method in brief: as §1
# [7] = molecular target: Gal(a1-3)Gal(b1-3)GlcNAc(b1-2)Man(a1-3)[Gal(a1-3)Gal(b1-3)GlcNAc(b1-2)Man(a1-6)]Man(b1-4)GlcNAc(b1-4)GlcNAc
# Method in brief: as §1
# [8] = molecular target: Gal(a1-3)Gal(b1-3)[Fuc(a1-4)]GlcNAc(b1-2)Man(a1-3)[Gal(a1-3)Gal(b1-3)[Fuc(a1-4)]GlcNAc(b1-2)Man(a1-6)]Man(b1-4)GlcNAc(b1-4)GlcNAc
# Method in brief: as §1
# [9] = molecular target: Gal(a1-3)Gal(b1-4)GlcNAc(b1-2)Man(a1-3)[Gal(a1-3)Gal(b1-4)GlcNAc(b1-2)Man(a1-6)]Man(b1-4)GlcNAc(b1-4)GlcNAc
# Method in brief: as §1
# [10] = molecular target: Gal(a1-3)Gal(b1-4)GlcNAc(b1-3)GalNAc
# Method in brief: as §1
# [11] = molecular target: Gal(a1-3)[Gal(a1-4)]Gal(b1-4)GlcNAc
# Method in brief: as §1
# [12] = molecular target: Gal(a1-4)Gal(b1-3)GlcNAc(b1-2)Man(a1-3)[Gal(a1-4)Gal(b1-3)GlcNAc(b1-2)Man(a1-6)]Man(b1-4)GlcNAc(b1-4)GlcNAc
# Method in brief: as §1
# [13] = molecular target: Gal(b1-3)GlcNAc(b1-2)Man(a1-3)[GlcNAc(b1-4)][Gal(b1-3)GlcNAc(b1-2)Man(a1-6)]Man(b1-4)GlcNAc(b1-4)GlcNAc
# Method in brief: as §1
# [14] = molecular target: Gal(b1-3)GlcNAc(b1-3)GalNAc
# Method in brief: as §1
# [15] = molecular target: Gal(b1-3)[Fuc(a1-4)]GlcNAc(b1-3)Gal(b1-4)[Fuc(a1-3)]GlcNAc
# Method in brief: as §1
# [16] = molecular target: Gal(b1-4)GlcNAc(a1-6)Gal(b1-4)GlcNAc
# Method in brief: as §1
# [17] = molecular target: Gal(b1-4)GlcNAc(b1-3)Gal(b1-3)GalNAc
# Method in brief: as §1
# [18] = molecular target: Gal(b1-4)GlcNAc(b1-3)Gal(b1-3)GlcNAc
# Method in brief: as §1
# [19] = molecular target: Gal(b1-4)GlcNAc(b1-3)Gal(b1-4)GlcNAc
# Method in brief: as §1
# [20] = molecular target: Gal(b1-4)GlcNAc(b1-3)Gal(b1-4)GlcNAc(b1-2)[Gal(b1-4)GlcNAc(b1-3)Gal(b1-4)GlcNAc(b1-6)]Man(a1-6)[Gal(b1-4)GlcNAc(b1-3)Gal(b1-4)GlcNAc(b1-2)Man(a1-3)]Man(b1-4)GlcNAc(b1-4)[Fuc(a1-6)]GlcNAc
# Method in brief: as §1
# [21] = molecular target: Gal(b1-4)GlcNAc(b1-3)Gal(b1-4)GlcNAc(b1-3)Gal(b1-4)GlcNAc(b1-2)[Gal(b1-4)GlcNAc(b1-3)Gal(b1-4)GlcNAc(b1-3)Gal(b1-4)GlcNAc(b1-6)]Man(a1-6)[Gal(b1-4)GlcNAc(b1-3)Gal(b1-4)GlcNAc(b1-3)Gal(b1-4)GlcNAc(b1-2)Man(a1-3)]Man(b1-4)GlcNAc(b1-4)[Fuc(a1-6)]GlcNAc
# Method in brief: as §1
# [22] = molecular target: Gal(b1-4)GlcNAc(b1-3)Gal(b1-4)GlcNAc(b1-3)Gal(b1-4)GlcNAc(b1-3)Gal(b1-4)GlcNAc(b1-2)Man(a1-3)[Gal(b1-4)GlcNAc(b1-3)Gal(b1-4)GlcNAc(b1-3)Gal(b1-4)GlcNAc(b1-3)Gal(b1-4)GlcNAc(b1-2)Man(a1-6)]Man(b1-4)GlcNAc(b1-4)[Fuc(a1-6)]GlcNAc
# Method in brief: as §1
# [23] = molecular target: Gal(b1-4)GlcNAc(b1-3)Gal(b1-4)GlcNAc(b1-3)Gal(b1-4)GlcNAc(b1-3)Gal(b1-4)GlcNAc(b1-2)[Gal(b1-4)GlcNAc(b1-3)Gal(b1-4)GlcNAc(b1-3)Gal(b1-4)GlcNAc(b1-3)Gal(b1-4)GlcNAc(b1-6)]Man(a1-6)[Gal(b1-4)GlcNAc(b1-3)Gal(b1-4)GlcNAc(b1-3)Gal(b1-4)GlcNAc(b1-3)Gal(b1-4)GlcNAc(b1-2)Man(a1-3)]Man(b1-4)GlcNAc(b1-4)[Fuc(a1-6)]GlcNAc
# Method in brief: as §1
# [24] = molecular target: Gal(b1-4)GlcNAc(b1-3)Gal(b1-4)GlcNAc(b1-3)Gal(b1-4)GlcNAc(b1-3)Gal(b1-4)GlcNAc(b1-3)Gal(b1-4)GlcNAc(b1-2)Man(a1-3)[Gal(b1-4)GlcNAc(b1-3)Gal(b1-4)GlcNAc(b1-3)Gal(b1-4)GlcNAc(b1-3)Gal(b1-4)GlcNAc(b1-3)Gal(b1-4)GlcNAc(b1-2)Man(a1-6)]Man(b1-4)GlcNAc(b1-4)[Fuc(a1-6)]GlcNAc
# Method in brief: as §1
binder,measurement,setting,value
GS13971A-bth-447-22-447 (Bacteroides thetaiotaomicron) (protein) EDVDNERSKGMFSASQSGFSTIEVYDLGPLNKIDLSIAKAGLEDTGGTVTFSVEQSLLDSLNNADGTSYQLLPPECYTIENATYSVSPGGDRRVTGGSLVYDPHKIYNLCGFDELKYVLPLRVSSTGTPMNSDRTATLYGFIVKEAIVRLASTGGDFVVEGGTTTSPMNLDTEISFENEWDLTTSFATKGADYVDNYNSANSTYYIPLPSDFYTLPDVTIAKGKTTGGSAISLLGETLPPGNYLLPVSLGGLSGQGDASINIDKETVANYFVIKQGGPINRDHWTVTANTEEKTGEVSAAYPHNGQTISLIDGEINTFWHSKWQGGEVAPPYEIILDMGKENSVSQLGLIARQNALTSMNLEIYAGDDGETWNLIGKYFFDGSIKTEQMVPVKACDARWIRIYIPTLGSGSSVGHLAEIYVYGTDK,glycan array binding signal (z-score),[1],-0.611
same,glycan array binding signal (z-score),[2],1.4
same,glycan array binding signal (z-score),[3],-0.418
same,glycan array binding signal (z-score),[4],-0.622
same,glycan array binding signal (z-score),[5],0.548
same,glycan array binding signal (z-score),[6],0.414
same,glycan array binding signal (z-score),Fuc(a1-4)GlcNAc,12.2
same,glycan array binding signal (z-score),[7],-0.916
same,glycan array binding signal (z-score),[8],0.437
same,glycan array binding signal (z-score),[9],0.313
same,glycan array binding signal (z-score),[10],0.741
same,glycan array binding signal (z-score),[11],3.1
same,glycan array binding signal (z-score),[12],0.513
same,glycan array binding signal (z-score),[13],0.373
same,glycan array binding signal (z-score),[14],0.748
same,glycan array binding signal (z-score),[15],1.09
same,glycan array binding signal (z-score),[16],0.525
same,glycan array binding signal (z-score),[17],-0.104
same,glycan array binding signal (z-score),[18],0.498
same,glycan array binding signal (z-score),[19],-1.12
same,glycan array binding signal (z-score),[20],2.62
same,glycan array binding signal (z-score),[21],0.617
same,glycan array binding signal (z-score),[22],2.21
same,glycan array binding signal (z-score),[23],2.31
same,glycan array binding signal (z-score),[24],2.91
